High-throughput results from PubChem BioAssay.
PrPC surface inh = inhibitors of human cell surface prion protein PrPC, primary screen, cell-based, TR-FRET; TR-FRET read-out; Major prion protein (Homo sapiens), P04156; AID 720596, 2013; inhibition, % at 13.8 µM; 370,000 compounds, 0.43% hits; in the data active means inhibition above about 24%; further: 0% = median of the test wells and 100% = reference compound wells
SARS 3CLpro inh = SARS-CoV 3CLpro protease inhibitors, primary screen, biochemical, quenched FRET; recombinant SARS-CoV 3CLpro, quenched FRET peptide cleavage; inhibition, % at 6 µM; Replicase polyprotein 1ab (Severe acute respiratory syndrome coronavirus), P0C6X7; 290,000 compounds, 0.14% hits; in the data active means inhibition above about 12%
PrP UTR inh = inhibition of PrP 5' UTR reporter expression | cell-based PrP 5' UTR mRNA reporter, plate reader | inhibition, % (no concentration beside the values) | 340,000 compounds, 0.35% hits | AID 488862, 2010; in the data active means inhibition above about 52%; further: 0 = median of the neutral control wells
CCHFV vOTU inh = CCHFV vOTU protease inhibitors, primary screen, biochemical, Pep-AMC substrate, fluorescence; Crimean-Congo hemorrhagic fever virus L polyprotein viral ovarian tumor (vOTU) protease …; inhibition, % at 11.5 µM; 370,000 compounds, 0.55% hits; AID 651958, 2012; in the data active means inhibition above about 30%; further: 0% = vehicle wells with enzyme and 100% = no enzyme wells
PrPC TRFRET cf = confirmation of inhibitors of cell surface human prion protein, confirmation, cell-based, TR-FRET. AID 743200, 2013. 1,500 compounds, 65% hits. cell surface PrPC level. shares compounds with PrPC surface inh. inhibition, % at 13.8 µM; in the data active means inhibition above about 25%
LD9 cytotox = cytotoxicity in LD9 cells, cytotoxicity control for cell surface PrPc inhibitor project, cell-based, luminescence, high throughput; shares compounds with PrPC surface inh; luminescence viability; inhibition, % at 13.8 µM; 1,500 compounds, 29% hits; AID 743201, 2013; in the data active means inhibition above about 9.5%
* hit, by the source's call. Only some compounds are listed: those with a hit (about 1.3% of all), similar ones and a draw of the others.

What do the screens show for `CC(=O)c1cnc(Nc2cccc(Cl)c2Cl)s1`?
PrPC surface inh: 26*; SARS 3CLpro inh: 0; PrP UTR inh: -46; CCHFV vOTU inh: 7; PrPC TRFRET cf: 18; LD9 cytotox: -7

What do the screens show for `Cc1ccc2c(c1)[C@H]1[C@H](CO2)[C@H](c2ccccc2)[C@]2(C)C(=O)Nc3ccc(F)cc3C(=O)N12`?
PrPC surface inh: 5; PrP UTR inh: -15; CCHFV vOTU inh: 6

What do the screens show for `CCCCOC(=S)NC(=O)c1sc2ccccc2c1Cl`?
PrPC surface inh: 43*; SARS 3CLpro inh: -3; PrP UTR inh: -11; CCHFV vOTU inh: 15; PrPC TRFRET cf: 18; LD9 cytotox: -8

What do the screens show for `O=C1c2ccccc2C(=O)N1OCc1cccc(Cl)c1`?
PrPC surface inh: 8; SARS 3CLpro inh: 7; PrP UTR inh: -1; CCHFV vOTU inh: -3

What do the screens show for `CC(C)CNC(=O)C1Nc2ccc(C(F)(F)F)cc2C2C=CCC12` (stereo unspecified)?
PrPC surface inh: -5; PrP UTR inh: -30; CCHFV vOTU inh: -2

Results for COC(=O)NN=C1CCC(c2ccccc2)CC1 (stereo unspecified) ?
PrPC surface inh: -2; SARS 3CLpro inh: -1; PrP UTR inh: -2; CCHFV vOTU inh: 14

How did C[C@@]12C(=O)N(c3cccc(F)c3)C(=O)N1[C@@H]1c3ccccc3OC[C@@H]1[C@H]2c1ccccc1 do in these assays?
PrPC surface inh: 29*; PrP UTR inh: -21; CCHFV vOTU inh: 17; PrPC TRFRET cf: 16; LD9 cytotox: -1

How did CCOc1ccccc1C(c1c(O)nc(SC)[nH]c1=O)c1c(O)nc(SC)[nH]c1=O do in these assays?
PrPC surface inh: -1; CCHFV vOTU inh: -5

How did O=C(NCc1ccco1)c1cccc(-c2nnc(-c3ccccc3)o2)c1 do in these assays?
PrPC surface inh: 26*; SARS 3CLpro inh: 3; PrP UTR inh: -21; CCHFV vOTU inh: 8; PrPC TRFRET cf: 15; LD9 cytotox: 4

Results for S=c1[nH]nc(-c2ccccc2)o1 ?
PrPC surface inh: 8; SARS 3CLpro inh: -2; PrP UTR inh: -4; CCHFV vOTU inh: 5

How did CCCc1nc(SCC(=O)NNC(=O)c2ccc(OC)cc2)c2ccccc2n1 do in these assays?
PrPC surface inh: 93*; SARS 3CLpro inh: -1; PrP UTR inh: -23; CCHFV vOTU inh: -4; PrPC TRFRET cf: 115*; LD9 cytotox: -13

What do the screens show for `Cc1cccc(/C=N/NC(=O)c2c(-c3ccccc3)noc2C)c1O`?
PrPC surface inh: 26*; SARS 3CLpro inh: 7; PrP UTR inh: -1; CCHFV vOTU inh: 1; PrPC TRFRET cf: 22; LD9 cytotox: -5

How did Cc1nn(C)c(C)c1/C=C(/C(=O)C(C)(C)C)n1cncn1 do in these assays?
PrPC surface inh: 14; SARS 3CLpro inh: 7; PrP UTR inh: 9; CCHFV vOTU inh: -9

What do the screens show for `CC(C)c1ccc(/C=C(\c2nc3ccccc3[nH]2)S(=O)(=O)c2ccccc2)cc1`?
PrPC surface inh: 43*; SARS 3CLpro inh: 3; PrP UTR inh: -8; CCHFV vOTU inh: -10; PrPC TRFRET cf: 44*; LD9 cytotox: -7

Results for Cc1cccc(NC(=O)CSc2nc(C3CC3)nc3ccccc23)c1 ?
PrPC surface inh: 30*; SARS 3CLpro inh: -2; PrP UTR inh: -2; CCHFV vOTU inh: 0; PrPC TRFRET cf: 28*; LD9 cytotox: -6

Results for CCOC(=O)N1CCN(C(=O)/C(=C/c2ccc(OC)c(OC)c2)NC(=O)c2ccccc2)CC1 ?
PrPC surface inh: 29*; SARS 3CLpro inh: -6; PrP UTR inh: -33; CCHFV vOTU inh: -10; PrPC TRFRET cf: -1; LD9 cytotox: -4

Results for Cc1cc(C(=O)CSc2nc3ccccc3[nH]2)c(C)n1CC1CCCO1 (stereo unspecified) ?
PrPC surface inh: 44*; SARS 3CLpro inh: -1; PrP UTR inh: 9; CCHFV vOTU inh: 19; PrPC TRFRET cf: 34*; LD9 cytotox: 38*
